We go through 30 compounds from PubChem BioAssay AID2289 (National Center for Advancing Translational Sciences (NCATS), 2010).

Each structure is given as a SMILES string. Hit rate of the full screen: of about 340,000 compounds, about 3,300 (0.97%) were called active. Roughly 9% stayed inconclusive and do not appear here. The call rests on the fitted dose curve; in most records, active means well fitted inhibition curve with a large enough effect; inconclusive means small, poorly fitted or top-dose-only effect, or effect the other way; inactive means flat fitted curve, though single readings scatter. Some of the results follow.
Potency means the concentration at half of the fitted maximal effect.

This test can be described thus: qHTS Assay for Modulators of miRNAs and/or Inhibitors of miR-21. Further: nearly all actives have a fitted effect of over 55% in size. Conditions: HeLa miR-21-FLuc reporter, luciferase luminescence, 48 h; actives lower the signal. The procedure, abridged: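 Using DMEM plus 10% FBS, HeLa miR-21-FLuc cells are incubated with test compounds (final up to about 40uM) for 48 hours; firefly luciferase signal is then imaged following reagent-mediated lysis.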
With `CN(C)c1ccc(-n2cc3c(=O)n(C)c(=O)n(C)c3c2)cc1`, the Potency is 11.7 µM (active).
With `COCc1cc(C)nc2sc(C(=O)Nc3nccs3)c(N)c12`, the Potency was 13.1 µM (active).
In the case of `COCc1cc(C)nc2sc(C(=O)Nc3ccc(OC)cc3)c(N)c12`, the Potency is 16.5 µM (active).
With `COCc1cc(C)nc2sc(C(=O)Nc3cccc(OC)c3)c(N)c12`, the Potency was 2.07 µM (active).
Under `Nc1c(-c2nc(-c3ccccc3Cl)no2)nnn1-c1ccccc1F` stands 0.826 µM (active); under `CCc1ccccc1NC(=O)C(=O)c1cc(C)n(-c2ccccc2F)c1C`, 16.5 µM (active).
Take `CCOC(=O)c1c(C)oc2c1cc(O)c1ccccc12`: the Potency was 5.21 µM (active).
On to `CCOC(=O)c1c(C)oc2c1c1c(c3ccccc32)OCN(CCCC(=O)O)C1`, for which the Potency was 10.4 µM (active).
As for `CCOC(=O)c1c(C)oc2c1c(CN1CCN(C(=O)OCC)CC1)c(O)c1ccccc12`, the figure is 14.7 µM (active); as for `CCOC(=O)c1c(C)oc2c1c(CN1CCN(CCO)CC1)c(O)c1ccccc12`, 10.4 µM (active).
Turning to `c1ccc(Nc2ncnc3c2oc2ccccc23)cc1`, the Potency is 7.36 µM (active).
Consider `Oc1cccc(Nc2ncnc3c2oc2ccccc23)c1`, for which the Potency was 5.21 µM (active).
Turning to `COc1ccccc1Nc1ncnc2c1oc1ccccc12`, the Potency is 14.7 µM (active).
As for `Oc1ccc(Nc2ncnc3c2oc2ccccc23)cc1`, the Potency is 13.1 µM (active).
Consider `c1ccc2c(c1)oc1c(Nc3ccc4c(c3)OCO4)ncnc12`, for which the Potency is 1.65 µM (active).
As for `C=C1SC(=Nc2ccccc2Cl)N(C(=O)c2sc3ccccc3c2Cl)C1(C)C`, the figure is 13.1 µM (active).
Regarding `O=C(NC1=NCCS1)c1sc2cc(F)ccc2c1Cl`, the Potency was 0.736 µM (active).
`O=C(Nc1ccon1)c1sc2cc(F)ccc2c1Cl`: the Potency was 1.65 µM (active).
As for `CCCc1cc(C(=O)NCCc2ccccc2)no1`, the figure is 4.14 µM (active); as for `CC(C)c1cc(C(=O)NCCc2ccccc2)no1`, 2.33 µM (active); as for `CC(C)Cc1cc(C(=O)NCCc2ccccc2)no1`, 2.33 µM (active).
Regarding `Brc1ccc(C2=NC(Cc3ccccc3)CO2)cc1` (stereo not given), the Potency was 14.7 µM (active).
Turning to `OC(COc1ccc2ccccc2c1Cl)CN1CCOCC1` (stereo not given), the Potency was 10.4 µM (active).
For the compound `COc1ccc2oc(C(=O)c3ccccc3)c(N)c2c1`, the Potency is 1.17 µM (active).
Under `Nc1c(C(=O)c2ccccc2)oc2ccc(Br)cc12` stands 2.61 µM (active); under `COc1ccc(C(=O)c2oc3ccc(OC)cc3c2N)cc1`, 7.36 µM (active).
`COc1ccc(OCc2cccc(C(=O)Nc3ccc(CN4CCCCC4)cc3)c2)cc1`: the Potency is 2.07 µM (active).
Turning to `COc1ccc(OCc2cccc(C(=O)N3CCCC3)c2)cc1`, the Potency was 1.47 µM (active).
As for `CC1CN(C(=O)c2cccc(COc3ccc(Br)cc3)c2)CC(C)O1` (stereo not given), the figure is 2.93 µM (active); as for `Cc1cc(NC(=O)c2cccc(COc3ccc(Br)cc3)c2)no1`, 1.04 µM (active).
